Results filed as inconclusive are left out. Entries that show only a call come without a potency. Active and inactive are the calls of the source. Calls follow the shape of the dose curve; as a rule, active = well fitted inhibition curve with a large enough effect; inconclusive = small, poorly fitted or top-dose-only effect; inactive = flat fitted curve, though single readings scatter.
biological target: Glutathione peroxidase 1 (Homo sapiens) (UniProt P07203); assay: Primary qHTS Assay for Inhibitors of Recombinant Selenoprotein Glutathione Peroxidase 1 (GPX1) (AID 1845191); conditions: recombinant GPX1, GR-coupled NADPH fluorescence, 15 min; series mostly up to 48.8 µM
Sequence (P07203 whole entry, looked up): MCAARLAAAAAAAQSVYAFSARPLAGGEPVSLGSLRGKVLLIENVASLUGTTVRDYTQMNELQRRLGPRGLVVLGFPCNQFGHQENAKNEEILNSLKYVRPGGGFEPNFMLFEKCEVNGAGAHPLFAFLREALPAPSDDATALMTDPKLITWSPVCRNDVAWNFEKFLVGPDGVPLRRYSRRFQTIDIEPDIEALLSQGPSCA
Procedure, shortened: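 Recombinant GPX1 (10 nM final) was preincubated with compound for 30 min at room temperature, then reacted with 1 mM GSH, 0.5 mM CHP, 0.5 mM NADPH and 100 nM glutathione reductase; NADPH fluorescence (340/450 nm) was read at 0 and 15 min.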
Also: nearly all actives have a fitted effect of over 65% in size.

Compound | Potency
CC1(C)[C@@H](OC(=O)CCC(=O)O)CC[C@]2(C)[C@H]3C(=O)C=C4[C@@H]5C[C@@](C)(C(=O)O)CC[C@]5(C)CC[C@@]4(C)[C@]3(C)CC[C@@H]12 | inactive
COc1ccc(NS(=O)(=O)c2ccc(N)cc2)nn1 | inactive
Nc1ccc(S(=O)(=O)c2ccc(N)cc2)cc1 | inactive
CC1(C)S[C@@H]2[C@H](NC(=O)C(C(=O)O)c3ccccc3)C(=O)N2[C@H]1C(=O)O (stereo partly specified) | inactive

biological target: Phospholipid hydroperoxide glutathione peroxidase GPX4 (Homo sapiens) (UniProt P36969); assay: Primary qHTS Assay for Inhibitors of Recombinant Selenoprotein Glutathione Peroxidase 4 (GPX4) (AID 1845192); conditions: recombinant GPX4, GR-coupled NADPH fluorescence, 15 min; series mostly up to 50 µM
Sequence (P36969 whole entry, looked up): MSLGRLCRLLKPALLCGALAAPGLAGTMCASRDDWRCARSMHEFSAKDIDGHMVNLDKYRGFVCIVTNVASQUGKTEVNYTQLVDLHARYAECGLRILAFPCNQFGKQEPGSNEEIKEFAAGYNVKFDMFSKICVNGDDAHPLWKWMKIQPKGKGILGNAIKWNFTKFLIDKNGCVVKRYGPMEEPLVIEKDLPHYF
Procedure, shortened: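 GR-coupled readout: 100 nM GR, 1 mM GSH, 0.5 mM NADPH; NADPH fluorescence (ex 340/em 450 nm) read at t=0 and after 15 min RT. GPX4 200 nM, preincubated 30 min with compound; substrate 0.5 mM CHP.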

Compound | Potency
C[C@@H](N)C(=O)O | inactive
CCOC(=O)[C@H](CCc1ccccc1)N[C@@H](C)C(=O)N1Cc2cc(OC)c(OC)cc2C[C@H]1C(=O)O | inactive
NC(=O)c1ccc([N+](=O)[O-])cc1Cl | inactive
Cc1cc(C)nc(NS(=O)(=O)c2ccc(N)cc2)n1 | inactive
CC1(C)[C@@H](OC(=O)CCC(=O)O)CC[C@]2(C)[C@H]3C(=O)C=C4[C@@H]5C[C@@](C)(C(=O)O)CC[C@]5(C)CC[C@@]4(C)[C@]3(C)CC[C@@H]12 | inactive
C[C@H]1COc2c(C3(N)CC3)c(F)cc3c(=O)c(C(=O)O)cn1c23 | inactive
NCc1ccc(S(N)(=O)=O)cc1 | inactive
O=C(O)COC(=O)Cc1ccccc1Nc1c(Cl)cccc1Cl | inactive
COc1ccc(NS(=O)(=O)c2ccc(N)cc2)nn1 | inactive
CN1C(=O)CC(c2ccccc2)C1=O (stereo unspecified) | inactive
C/C(=C(\CCO)SS/C(CCO)=C(\C)N(C=O)Cc1cnc(C)nc1N)N(C=O)Cc1cnc(C)nc1N | inactive
Cc1cc(OI)c(C(C)C)cc1-c1cc(C(C)C)c(OI)cc1C | inactive

Reference: PubChem BioAssay (NCATS)
